DT40 TDP1 no CPT = qHTS for Inhibitors of human tyrosyl-DNA phosphodiesterase 1 (TDP1): qHTS in cells in absence of CPT; DT40 Tdp1-/- hTDP1 cells, no CPT, ATP luminescence, 48 h; Potency, µM (titrated, usually from 46.2 µM), for inactives: at the highest dose activity change, negative = growth inhibition, hits mostly inhibitors; 15% of 420,000 active; AID 686978, 2013; also: nearly all actives have a fitted effect of over 55% in size
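DT40 Tdp1-/-;hTDP1 cells, no CPT (DMSO vehicle only), 400 cells/well; compounds pin-transferred; ≥48 hr, 37 °C; CellTiter-Glo 30 min RT dark, luminescence read.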
ELG1 repair inh = inhibitors of ELG1-dependent DNA repair in HEK293T cells; HEK293T ELG1-luciferase reporter, luminescence, 16 h; DNA damage induced by 5-fluorouridine; AID 504467; Potency, µM (doses to about 46.1 µM), for the others: top-dose activity change, negative = inhibition, most hits filed as inhibitors; 2.3% of 330,000 active; also: nearly all actives have a fitted effect of over 55% in size
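HEK293T cells expressing luciferase-tagged ELG1 (2,000/well) received 5-Fluorouridine plus compound or DMSO for 16 hr at 37 °C. Luciferase was read by ONE-Glo luminescence after 30 min at room temperature.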
12-LOX inh = ALOX12 (human) lipoxygenase inhibition; P18054; purified 12hLO, xylenol orange hydroperoxide absorbance; Potency, µM (top dose mostly 108 µM), for inactives: top-dose activity change, negative = inhibition, actives largely listed as inhibitors; 1.1% of 580,000 active; AID 1671190
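Purified human 12hLO at 150 nM in 25 mM Hepes, 0.01% Triton X-100, pH 7.0, preincubated 15 min at room temperature with compound. Reaction started with 40 uM arachidonic acid, 30 min at room temperature. Hydroperoxide measured by Fe-xylenol orange, 573/405 nm absorbance ratio.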
Gal4-VP16 FLuc = counter-screen for ROR gamma inhibitors: Gal4-VP16 reporter. Drosophila S2 Gal4-VP16 UAS-luciferase, luminescence, 20 h. Potency, µM (titrated, usually from 53.6 µM), inactives show top-dose activity, negative = inhibition, actives largely listed as inhibitors. 3.5% of 310,000 active. AID 2546;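 also: Gal4-VP16 expression switched on by copper sulfate through the metallothionein promoter; nearly all actives have a fitted effect of over 50% in size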
DT40 TDP1 CPT = growth inhibition of DT40 Tdp1-/-;hTDP1 cells with camptothecin (screen for TDP1 inhibitors); chicken DT40 Tdp1-/-;hTDP1 cells + 20 nM CPT, ATP luminescence, 48 h; Potency, µM (series often up to 46.2 µM), inactives show at the top dose activity change, negative = growth inhibition, most hits filed as inhibitors; AID 686979; 12% of 420,000 active; also: nearly all actives have a fitted effect of over 55% in size
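Cell growth measured by CellTiter-Glo luminescence after a minimum 48 h, 37 C compound exposure with 20 nM CPT in Tdp1-knockout DT40 cells stably expressing hTDP1, seeded 400/well; qHTS titration format.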
RORgamma inh = blocks mouse ROR gamma transcriptional activity. P51450. Drosophila S2 Gal4-RORgamma UAS-luciferase reporter, 20 h. Potency, µM (top dose mostly 53.6 µM), for inactives: at the highest dose activity change, negative = inhibition, actives largely listed as inhibitors. 5.4% of 310,000 active; also: nearly all actives have a fitted effect of over 60% in size
Target sequence (P51450 whole entry, looked up, the tested form may be a part): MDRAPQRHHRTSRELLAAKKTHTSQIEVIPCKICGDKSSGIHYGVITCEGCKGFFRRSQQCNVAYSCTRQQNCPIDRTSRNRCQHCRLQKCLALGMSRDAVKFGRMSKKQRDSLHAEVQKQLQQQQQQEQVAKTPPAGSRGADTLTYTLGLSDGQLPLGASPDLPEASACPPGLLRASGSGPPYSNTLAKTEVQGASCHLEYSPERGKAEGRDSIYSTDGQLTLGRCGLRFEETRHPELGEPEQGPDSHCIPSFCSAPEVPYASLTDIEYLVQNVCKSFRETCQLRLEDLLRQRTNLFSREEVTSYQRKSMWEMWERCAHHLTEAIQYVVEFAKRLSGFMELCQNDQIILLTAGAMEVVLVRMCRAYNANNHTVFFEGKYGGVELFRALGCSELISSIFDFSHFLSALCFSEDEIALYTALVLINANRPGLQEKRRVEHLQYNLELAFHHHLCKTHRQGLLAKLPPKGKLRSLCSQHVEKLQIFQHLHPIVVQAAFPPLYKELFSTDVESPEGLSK
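ROR gamma transcriptional activity was tracked as Gal4-UAS luciferase output in stably transfected Drosophila Schneider cells, with compound added 1 hr before 700 uM copper sulfate induction and a 20 hr ambient-temperature incubation.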
* = called active by the depositor; ? = inconclusive; . = not tested or not shown; ! = not active in a repeat. Only some compounds are listed: those with a hit (about 15% of all), similar ones and a draw of the others. Calls follow the shape of the dose curve; as a rule, active = well fitted curve in the direction sought with a large enough effect; inconclusive = small, poorly fitted or top-dose-only effect, or another doubt; inactive = no such curve, though single readings can be large; an effect the other way counts as inactive or inconclusive. % is scaled to controls: 0 for no effect and ±100 for the full control effect; potency is read from the fitted curve at half-maximal effect.

SMILES	DT40 TDP1 no CPT	ELG1 repair inh	12-LOX inh	Gal4-VP16 FLuc	DT40 TDP1 CPT	RORgamma inh
OC[C@@H]1CN(Cc2ccc(-c3ccccc3)cc2)C[C@H](n2cnc3c(NC4CCC4)ncnc32)O1	4.1µM*	.	?	.	4.1µM*	.
Fc1ccc(N=C2NN=C(c3cc(F)ccc3F)CS2)cc1	15µM*	?	?	?	?	?
O=C(CSc1nnc(-c2cccs2)n1Cc1ccco1)Nc1ccc2c(c1)OCO2	-23%	15µM*	5%	-17%	-9%	12%
Cc1ccc(S(=O)(=O)CC(=O)Nc2nc3c(C)cccc3s2)cc1	1%	.	?	.	1%	.
CC(NC(=O)Cc1csc2nc(-c3ccccc3)cn12)c1ccc(Cl)cc1 (stereo not drawn)	.	.	-3%	.	.	.
CC(C)(C)c1ccc(NC(=O)O[C@@H]2CO[C@H]3[C@@H]2OC[C@@H]3Nc2nccc(-c3ccc4c(c3)OCO4)n2)cc1	.	.	1%	.	.	.
N=C(N)SCc1cccc(F)c1	.	.	-1%	.	.	.
CCN(CCCNC(=O)c1cc(Nc2ccc(OC)cc2OC)nc2ccccc12)c1cccc(C)c1	15µM*	.	?	.	21µM*	.
CCCCCn1c(=O)[nH]c2cc(C(=O)N3CCN(c4cccc(C(F)(F)F)c4)CC3)ccc2c1=O	7.3µM*	.	-7%	.	10µM*	.
CCc1ccccc1Nc1cc(C(=O)NC2CCC(C)CC2)c2ccccc2n1 (stereo not drawn)	?	.	-26%	.	12µM*	.
Cc1ccccc1N=Nc1c(O)n(C)c2ccccc12	23µM*	6%	0%	.	?	.
CCCCNC(=O)CC1Nc2cc(C)c(C)cc2NC1=O (stereo not drawn)	5.2µM*	.	185%	.	4.6µM*	.
CCOC(=O)c1cccc(NC(=O)Cn2c(=O)c3cccn3c3ccccc32)c1	?	.	-19%	.	?	.
Clc1ccc(-c2nc3nc4ccccc4nc3n2Cc2ccco2)cc1	16µM*	?	?	?	?	-3%
COc1ccc(N2CC(c3noc(-c4cc(F)ccc4F)n3)CC2=O)cc1 (stereo not drawn)	.	.	24%	.	.	.
O=S(=O)(c1cnc(Cl)c(Cl)c1)N1CCCc2ccccc21	16µM*	?	16%	-20%	18µM*	?
CC(=O)OC/C=C(C)/C=C/C=C(C)/C=C/C1=C(C)CCCC1(C)C	23µM*!	.	?	22%	?	-6%
O=C(CCN1CCC(c2ccccc2)C1)c1ccccc1 (stereo not drawn)	3.7µM*	-12%	?	3%	3.7µM*	-9%
COc1cccc(C(=O)N2N=C(c3ccccc3)CC2(O)C(F)(F)F)c1 (stereo not drawn)	?	-6%	2%	20µM*	3%	18µM*
O=C(COC(=O)c1ccc(O)cc1O)N=c1sccn1Cc1ccccc1Cl	?	?	-16%	.	?	.
CCc1ccccc1N(C)C(=O)c1sc2nc3n(c(=O)c2c1C)CCCCC3	?	.	2%	.	?	.
O=C1C(C=NCc2ccncc2)=C(O)c2ccccc21	-2%	28%	5%	18%	-3%	21%
COc1ccc2cc3[n+](cc2c1O)CCc1cc2c(cc1-3)OCO2	?	.	?	.	-17%	.
O=C(/C=C/c1ccc2c(c1)OCO2)N1CCN(c2ccccc2F)CC1	-8%	9%	-17%	-3%	-14%	-13%
CCC(CC)C(C(=O)NCc1ccccc1)N(C)Cc1ccc(Cl)c(Cl)c1 (stereo not drawn)	15µM*	.	-1%	.	21µM*	.
CCN(CC)c1cc(C)c(/C=C/c2ccnc3ccccc23)cc1C	13µM*	.	.	.	10µM*	.
C/C(=N\NC(=O)c1cccc(Cl)c1)c1cccc(NC(=O)C(C)C)c1	-29%	-22%	?	-5%	-15%	21%
